# Tests used:
# Test in all cases: DAPPL (digital affinity profiling via proximity ligation, sequencing); 10 mM Tris-HCl pH 7.5, 50 mM NaCl, 1 mM DTT, 4% glycerol, room temperature, 30 min; GST-TFs on glutathione beads, 16-mer random dsDNA library, 0.1% formaldehyde crosslink after washing; high values mean tight binding
# FEV = target: T1, FEV (Homo sapiens, UniProt Q99581 1-238); details: protein: recombinant; tags: N-terminal GST; dsDNA, one strand shown
# T1 sequence: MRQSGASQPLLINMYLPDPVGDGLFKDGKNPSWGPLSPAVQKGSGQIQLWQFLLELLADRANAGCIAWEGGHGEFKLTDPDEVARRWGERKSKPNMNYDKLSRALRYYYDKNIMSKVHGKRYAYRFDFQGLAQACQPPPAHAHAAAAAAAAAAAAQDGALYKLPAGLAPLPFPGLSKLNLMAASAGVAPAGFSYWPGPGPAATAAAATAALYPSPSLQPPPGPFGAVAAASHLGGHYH
# Method in brief: (§1)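 The binding signal reported is, for every hexamer, its read frequency for a factor over its read frequency for the tag-only sample. Reads came from pools of yeast-expressed, GST-fused human transcription factors on glutathione beads, barcoded with DNA and mixed with that sample, which were incubated with 200 nmole of a random double-stranded 16-mer DNA library in Tris/NaCl/DTT/glycerol buffer at room temperature for 30 min. After washing, the pools were crosslinked with 0.1% formaldehyde, proximity-ligated with BsaI/T4 ligase for 1 h at 37 °C, PCR-amplified and sequenced on an Illumina NextSeq500.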
# ETV5 = ETV5 (Homo sapiens, UniProt P41161 1-510); details: protein: recombinant; tags: N-terminal GST; dsDNA, one strand shown
# Method in brief: as §1
# HSF1 = HSF1 (Homo sapiens, UniProt Q00613 1-529); details: protein: recombinant; tags: N-terminal GST; chain copies: 3; dsDNA, one strand shown
# Method in brief: as §1
# SPIC = target: T2, SPIC (Homo sapiens, UniProt Q8N5J4 1-248); details: protein: recombinant; tags: N-terminal GST; dsDNA, one strand shown
# T2 sequence: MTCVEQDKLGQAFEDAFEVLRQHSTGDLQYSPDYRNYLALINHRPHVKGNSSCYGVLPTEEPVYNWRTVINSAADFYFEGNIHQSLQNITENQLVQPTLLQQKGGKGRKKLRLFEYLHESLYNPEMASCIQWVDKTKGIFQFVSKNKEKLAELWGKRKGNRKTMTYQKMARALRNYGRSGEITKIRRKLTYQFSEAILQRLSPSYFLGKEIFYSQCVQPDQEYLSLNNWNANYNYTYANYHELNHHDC
# Method in brief: as §1
# ELF4 = ELF4 (Homo sapiens, UniProt Q99607 1-663); details: protein: recombinant; tags: N-terminal GST; dsDNA, one strand shown
# Method in brief: as §1
# ELK4 = target: T3, ELK4 (Homo sapiens, UniProt P28324-2 1-405); details: protein: recombinant; tags: N-terminal GST; dsDNA, one strand shown
# T3 sequence: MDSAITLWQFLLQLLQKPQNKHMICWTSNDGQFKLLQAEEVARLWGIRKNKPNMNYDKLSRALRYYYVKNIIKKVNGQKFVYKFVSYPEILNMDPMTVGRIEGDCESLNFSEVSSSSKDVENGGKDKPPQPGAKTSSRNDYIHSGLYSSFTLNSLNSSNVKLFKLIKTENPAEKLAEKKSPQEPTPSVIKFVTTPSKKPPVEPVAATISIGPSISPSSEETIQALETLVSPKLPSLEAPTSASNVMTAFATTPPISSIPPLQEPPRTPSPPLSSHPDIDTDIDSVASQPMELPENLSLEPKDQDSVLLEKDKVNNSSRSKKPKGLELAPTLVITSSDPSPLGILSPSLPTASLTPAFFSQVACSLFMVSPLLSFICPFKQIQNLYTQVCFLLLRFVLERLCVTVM
# Method in brief: as §1
# ETV2 = target: T4, ETV2 (Homo sapiens, UniProt O00321 1-342); details: protein: recombinant; tags: N-terminal GST; dsDNA, one strand shown
# T4 sequence: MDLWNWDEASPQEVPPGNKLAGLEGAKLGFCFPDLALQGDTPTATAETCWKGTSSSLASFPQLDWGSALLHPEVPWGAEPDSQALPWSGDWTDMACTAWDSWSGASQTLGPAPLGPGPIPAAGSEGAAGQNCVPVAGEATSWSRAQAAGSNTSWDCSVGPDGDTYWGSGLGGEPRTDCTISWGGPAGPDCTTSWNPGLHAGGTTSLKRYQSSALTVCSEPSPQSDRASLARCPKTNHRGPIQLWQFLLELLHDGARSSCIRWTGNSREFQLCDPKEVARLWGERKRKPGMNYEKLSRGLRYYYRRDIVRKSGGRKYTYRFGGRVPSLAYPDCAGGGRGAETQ
# Method in brief: as §1
# ELF3 = target: T5, ELF3 (Homo sapiens, UniProt P78545 1-371); details: protein: recombinant; tags: N-terminal GST; dsDNA, one strand shown
# T5 sequence: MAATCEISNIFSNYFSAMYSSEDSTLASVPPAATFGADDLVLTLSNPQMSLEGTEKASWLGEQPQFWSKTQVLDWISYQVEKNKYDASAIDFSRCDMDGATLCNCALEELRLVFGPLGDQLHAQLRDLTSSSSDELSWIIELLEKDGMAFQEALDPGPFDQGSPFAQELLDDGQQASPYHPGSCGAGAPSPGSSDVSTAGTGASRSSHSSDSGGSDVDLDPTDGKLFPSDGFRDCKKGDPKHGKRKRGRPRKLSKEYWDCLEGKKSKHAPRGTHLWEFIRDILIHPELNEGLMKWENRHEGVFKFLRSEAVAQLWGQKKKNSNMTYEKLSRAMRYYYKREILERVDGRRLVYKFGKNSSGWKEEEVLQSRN
# Method in brief: as §1
# CRX = CRX (Homo sapiens, UniProt O43186 1-299); details: protein: recombinant; tags: N-terminal GST; dsDNA, one strand shown
# Method in brief: as §1
# ETV1 = ETV1 (Homo sapiens, UniProt P50549 1-477); details: protein: recombinant; tags: N-terminal GST; dsDNA, one strand shown
# Method in brief: as §1
# ERF = target: T6, ERF (Homo sapiens, UniProt P50548 1-548); details: protein: recombinant; tags: N-terminal GST; dsDNA, one strand shown
# T6 sequence: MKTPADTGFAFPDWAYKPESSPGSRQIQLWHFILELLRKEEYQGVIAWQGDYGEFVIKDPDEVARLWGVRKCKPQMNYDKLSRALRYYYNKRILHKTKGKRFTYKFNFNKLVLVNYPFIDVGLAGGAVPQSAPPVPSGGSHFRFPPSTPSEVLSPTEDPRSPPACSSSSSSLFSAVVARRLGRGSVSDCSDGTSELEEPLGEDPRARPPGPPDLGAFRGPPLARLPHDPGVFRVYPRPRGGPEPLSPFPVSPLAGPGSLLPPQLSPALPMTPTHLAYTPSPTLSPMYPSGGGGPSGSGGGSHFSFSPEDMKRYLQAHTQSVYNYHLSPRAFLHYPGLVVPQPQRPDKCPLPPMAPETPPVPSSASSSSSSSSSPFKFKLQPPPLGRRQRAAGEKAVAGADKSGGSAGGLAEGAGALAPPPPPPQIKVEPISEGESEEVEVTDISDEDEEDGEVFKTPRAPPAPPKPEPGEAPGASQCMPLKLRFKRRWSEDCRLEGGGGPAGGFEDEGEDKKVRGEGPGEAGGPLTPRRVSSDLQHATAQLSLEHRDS
# Method in brief: as §1
# ETV3L = target: T7, ETV3L (Homo sapiens, UniProt Q6ZN32 1-361); details: protein: recombinant; tags: N-terminal GST; dsDNA, one strand shown
# T7 sequence: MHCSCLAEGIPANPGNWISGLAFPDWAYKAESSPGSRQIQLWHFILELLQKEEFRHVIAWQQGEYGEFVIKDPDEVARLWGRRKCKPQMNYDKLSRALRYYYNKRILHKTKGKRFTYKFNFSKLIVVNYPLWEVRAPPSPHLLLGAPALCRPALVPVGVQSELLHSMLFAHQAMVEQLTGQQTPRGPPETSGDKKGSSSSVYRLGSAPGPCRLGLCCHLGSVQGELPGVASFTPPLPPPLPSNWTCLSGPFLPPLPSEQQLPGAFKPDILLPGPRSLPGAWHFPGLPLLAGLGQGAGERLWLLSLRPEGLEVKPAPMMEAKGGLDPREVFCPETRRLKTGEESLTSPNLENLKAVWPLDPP
# Method in brief: as §1
# ETS2 = target: T8, ETS2 (Homo sapiens, UniProt P15036 1-469); details: protein: recombinant; tags: N-terminal GST; dsDNA, one strand shown
# T8 sequence: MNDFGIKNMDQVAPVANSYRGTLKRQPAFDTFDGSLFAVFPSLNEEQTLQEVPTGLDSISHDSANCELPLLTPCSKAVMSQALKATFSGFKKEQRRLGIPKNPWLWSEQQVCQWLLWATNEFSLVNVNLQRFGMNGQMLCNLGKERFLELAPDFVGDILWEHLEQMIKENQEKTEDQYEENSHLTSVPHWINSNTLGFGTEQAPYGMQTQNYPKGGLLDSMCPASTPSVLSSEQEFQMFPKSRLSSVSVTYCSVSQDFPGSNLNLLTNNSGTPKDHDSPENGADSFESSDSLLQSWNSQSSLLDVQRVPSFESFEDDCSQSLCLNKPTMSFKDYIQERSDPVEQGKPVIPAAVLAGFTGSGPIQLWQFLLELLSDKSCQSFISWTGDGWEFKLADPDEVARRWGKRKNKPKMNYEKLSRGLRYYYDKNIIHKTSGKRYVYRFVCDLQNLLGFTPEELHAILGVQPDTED
# Method in brief: as §1
# SPDEF = target: T9, SPDEF (Homo sapiens, UniProt O95238 1-335); details: protein: recombinant; tags: N-terminal GST; dsDNA, one strand shown
# T9 sequence: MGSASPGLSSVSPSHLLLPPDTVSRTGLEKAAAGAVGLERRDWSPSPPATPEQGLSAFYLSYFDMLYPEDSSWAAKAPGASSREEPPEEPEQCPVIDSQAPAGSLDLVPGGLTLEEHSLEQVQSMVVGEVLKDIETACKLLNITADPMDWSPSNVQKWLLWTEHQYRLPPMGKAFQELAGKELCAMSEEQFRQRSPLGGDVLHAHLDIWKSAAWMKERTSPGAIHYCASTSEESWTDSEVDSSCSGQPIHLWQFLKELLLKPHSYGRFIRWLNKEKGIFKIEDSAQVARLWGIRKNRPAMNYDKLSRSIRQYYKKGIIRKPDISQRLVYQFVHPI
# Method in brief: as §1
# ETV7 = target: T10, ETV7 (Homo sapiens, UniProt Q9Y603 1-341); details: protein: recombinant; tags: N-terminal GST; dsDNA, one strand shown
# T10 sequence: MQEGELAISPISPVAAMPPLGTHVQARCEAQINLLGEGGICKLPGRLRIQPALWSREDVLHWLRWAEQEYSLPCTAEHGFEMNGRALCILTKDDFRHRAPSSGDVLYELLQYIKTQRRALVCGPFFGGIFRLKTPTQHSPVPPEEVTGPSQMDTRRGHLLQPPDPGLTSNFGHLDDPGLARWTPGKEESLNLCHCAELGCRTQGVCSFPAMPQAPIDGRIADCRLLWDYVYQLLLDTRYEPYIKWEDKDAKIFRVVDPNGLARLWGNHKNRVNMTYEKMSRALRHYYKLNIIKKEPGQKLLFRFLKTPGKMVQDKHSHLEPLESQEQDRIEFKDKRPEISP
# Method in brief: as §1
# ELF5 = target: T11, ELF5 (Homo sapiens, UniProt Q9UKW6-2 1-255); details: protein: recombinant; tags: N-terminal GST; dsDNA, one strand shown
# T11 sequence: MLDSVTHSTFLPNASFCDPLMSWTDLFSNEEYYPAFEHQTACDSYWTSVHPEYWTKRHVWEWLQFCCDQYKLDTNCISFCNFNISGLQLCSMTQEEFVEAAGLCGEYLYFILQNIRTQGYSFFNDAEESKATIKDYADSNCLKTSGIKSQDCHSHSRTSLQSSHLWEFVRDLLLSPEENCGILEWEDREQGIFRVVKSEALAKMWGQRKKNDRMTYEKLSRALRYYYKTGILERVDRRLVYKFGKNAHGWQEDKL
# Method in brief: as §1
# ETV3 = target: T12, ETV3 (Homo sapiens, UniProt P41162-2 1-143); details: protein: recombinant; tags: N-terminal GST; dsDNA, one strand shown
# T12 sequence: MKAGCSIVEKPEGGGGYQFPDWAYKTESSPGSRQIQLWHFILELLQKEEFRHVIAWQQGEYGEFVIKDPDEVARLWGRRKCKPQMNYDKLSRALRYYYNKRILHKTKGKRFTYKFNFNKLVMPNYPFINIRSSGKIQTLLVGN
# Method in brief: as §1
# ETV6 = ETV6 (Homo sapiens, UniProt P41212 1-452); details: protein: recombinant; tags: N-terminal GST; dsDNA, one strand shown
# Method in brief: as §1
# Chain of ETV6 (P41212 whole entry): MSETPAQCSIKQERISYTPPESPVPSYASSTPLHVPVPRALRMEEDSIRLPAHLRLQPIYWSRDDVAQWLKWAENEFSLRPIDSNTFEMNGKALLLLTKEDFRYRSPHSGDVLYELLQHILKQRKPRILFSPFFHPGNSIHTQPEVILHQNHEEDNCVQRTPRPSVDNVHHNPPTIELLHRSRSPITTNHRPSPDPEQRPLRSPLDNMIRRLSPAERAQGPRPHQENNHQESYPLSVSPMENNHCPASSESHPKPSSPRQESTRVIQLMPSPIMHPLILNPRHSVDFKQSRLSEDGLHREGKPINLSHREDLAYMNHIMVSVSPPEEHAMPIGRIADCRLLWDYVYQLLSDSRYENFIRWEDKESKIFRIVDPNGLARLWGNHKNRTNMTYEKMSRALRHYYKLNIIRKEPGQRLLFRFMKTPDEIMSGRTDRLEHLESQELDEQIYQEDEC
# Chain of HSF1 (Q00613 whole entry): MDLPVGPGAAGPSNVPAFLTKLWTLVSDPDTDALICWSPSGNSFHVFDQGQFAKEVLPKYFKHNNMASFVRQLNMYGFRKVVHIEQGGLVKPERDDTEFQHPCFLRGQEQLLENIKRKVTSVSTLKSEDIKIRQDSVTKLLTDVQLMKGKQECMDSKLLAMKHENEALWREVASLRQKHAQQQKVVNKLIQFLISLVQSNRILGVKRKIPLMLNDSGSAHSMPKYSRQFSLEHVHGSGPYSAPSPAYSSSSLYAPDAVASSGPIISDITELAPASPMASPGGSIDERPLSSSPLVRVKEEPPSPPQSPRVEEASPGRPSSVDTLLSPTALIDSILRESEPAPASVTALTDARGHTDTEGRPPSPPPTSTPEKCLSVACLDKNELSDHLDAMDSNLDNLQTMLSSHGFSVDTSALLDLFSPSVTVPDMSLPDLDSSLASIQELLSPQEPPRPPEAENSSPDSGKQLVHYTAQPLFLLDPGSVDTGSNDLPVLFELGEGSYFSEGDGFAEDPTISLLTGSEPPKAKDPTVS
# Chain of ETV5 (P41161 whole entry): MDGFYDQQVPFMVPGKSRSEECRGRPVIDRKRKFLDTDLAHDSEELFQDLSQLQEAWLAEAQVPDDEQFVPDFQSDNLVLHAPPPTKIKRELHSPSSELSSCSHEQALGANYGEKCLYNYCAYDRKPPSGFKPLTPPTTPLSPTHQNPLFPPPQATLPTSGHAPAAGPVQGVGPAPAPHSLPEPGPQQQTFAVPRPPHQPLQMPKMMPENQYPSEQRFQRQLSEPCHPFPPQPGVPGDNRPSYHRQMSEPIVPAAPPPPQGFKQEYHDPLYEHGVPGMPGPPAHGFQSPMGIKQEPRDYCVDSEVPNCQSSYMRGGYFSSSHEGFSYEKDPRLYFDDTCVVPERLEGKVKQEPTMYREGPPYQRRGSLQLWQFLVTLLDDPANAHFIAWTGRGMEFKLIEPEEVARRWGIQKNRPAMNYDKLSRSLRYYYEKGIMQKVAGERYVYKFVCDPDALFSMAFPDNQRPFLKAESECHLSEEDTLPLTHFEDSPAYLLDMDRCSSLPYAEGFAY
# Chain of CRX (O43186 whole entry): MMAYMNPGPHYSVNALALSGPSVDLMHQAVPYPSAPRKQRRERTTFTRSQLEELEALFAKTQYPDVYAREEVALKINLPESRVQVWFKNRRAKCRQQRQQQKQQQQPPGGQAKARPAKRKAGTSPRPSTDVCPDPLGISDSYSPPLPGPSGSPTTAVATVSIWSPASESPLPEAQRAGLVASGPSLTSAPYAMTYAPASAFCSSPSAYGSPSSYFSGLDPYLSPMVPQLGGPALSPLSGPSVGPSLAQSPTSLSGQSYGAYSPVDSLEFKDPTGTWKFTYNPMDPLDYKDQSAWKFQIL
# Chain of ELF4 (Q99607 whole entry): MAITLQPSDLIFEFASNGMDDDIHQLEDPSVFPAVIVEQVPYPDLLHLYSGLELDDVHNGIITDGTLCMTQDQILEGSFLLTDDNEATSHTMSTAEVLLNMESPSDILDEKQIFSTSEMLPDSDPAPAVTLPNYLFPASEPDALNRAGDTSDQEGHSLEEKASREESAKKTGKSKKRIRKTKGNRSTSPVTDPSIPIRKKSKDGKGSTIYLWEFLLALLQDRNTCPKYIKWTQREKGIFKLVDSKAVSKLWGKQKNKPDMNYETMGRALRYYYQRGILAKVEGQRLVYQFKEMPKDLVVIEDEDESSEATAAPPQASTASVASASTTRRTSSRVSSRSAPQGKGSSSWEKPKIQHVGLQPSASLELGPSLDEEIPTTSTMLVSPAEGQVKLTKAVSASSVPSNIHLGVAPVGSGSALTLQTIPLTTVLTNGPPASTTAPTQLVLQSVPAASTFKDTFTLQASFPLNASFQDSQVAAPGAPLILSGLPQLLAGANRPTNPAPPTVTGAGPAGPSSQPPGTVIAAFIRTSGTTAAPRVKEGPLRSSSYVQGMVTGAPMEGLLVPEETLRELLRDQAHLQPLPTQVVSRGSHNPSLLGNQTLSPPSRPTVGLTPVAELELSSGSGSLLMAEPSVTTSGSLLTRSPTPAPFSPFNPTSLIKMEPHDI
# Chain of ETV1 (P50549 whole entry): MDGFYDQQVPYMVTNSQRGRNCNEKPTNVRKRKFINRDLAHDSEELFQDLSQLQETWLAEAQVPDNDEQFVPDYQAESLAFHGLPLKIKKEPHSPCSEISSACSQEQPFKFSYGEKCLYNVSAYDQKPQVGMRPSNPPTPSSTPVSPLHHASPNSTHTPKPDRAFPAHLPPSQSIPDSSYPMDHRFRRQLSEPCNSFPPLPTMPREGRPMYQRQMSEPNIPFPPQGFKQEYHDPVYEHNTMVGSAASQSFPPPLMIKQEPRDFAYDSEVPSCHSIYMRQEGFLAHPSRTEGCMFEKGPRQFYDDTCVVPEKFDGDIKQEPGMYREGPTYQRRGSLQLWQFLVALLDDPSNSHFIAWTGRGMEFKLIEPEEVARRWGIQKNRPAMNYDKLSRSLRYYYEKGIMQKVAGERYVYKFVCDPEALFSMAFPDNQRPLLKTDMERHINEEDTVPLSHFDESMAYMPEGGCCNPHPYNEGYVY
sequence,measurement,setting,value
ATCCCT,binding signal,FEV,"1.3 fold enrichment (6-mer frequency, TF over GST control)"
same,binding signal,ETV5,"1.3 fold enrichment (6-mer frequency, TF over GST control)"
same,binding signal,HSF1,"1.64 fold enrichment (6-mer frequency, TF over GST control)"
same,binding signal,SPIC,"1.27 fold enrichment (6-mer frequency, TF over GST control)"
same,binding signal,ELF4,"1.38 fold enrichment (6-mer frequency, TF over GST control)"
same,binding signal,ELK4,"1.33 fold enrichment (6-mer frequency, TF over GST control)"
same,binding signal,ETV2,"1.13 fold enrichment (6-mer frequency, TF over GST control)"
same,binding signal,ELF3,"1.22 fold enrichment (6-mer frequency, TF over GST control)"
same,binding signal,CRX,"2.17 fold enrichment (6-mer frequency, TF over GST control)"
same,binding signal,ETV1,"1.21 fold enrichment (6-mer frequency, TF over GST control)"
same,binding signal,ERF,"1.33 fold enrichment (6-mer frequency, TF over GST control)"
same,binding signal,ETV3L,"1.35 fold enrichment (6-mer frequency, TF over GST control)"
same,binding signal,ETS2,"1.23 fold enrichment (6-mer frequency, TF over GST control)"
same,binding signal,SPDEF,"1.41 fold enrichment (6-mer frequency, TF over GST control)"
same,binding signal,ETV7,"1.14 fold enrichment (6-mer frequency, TF over GST control)"
same,binding signal,ELF5,"1.37 fold enrichment (6-mer frequency, TF over GST control)"
same,binding signal,ETV3,"1.21 fold enrichment (6-mer frequency, TF over GST control)"
same,binding signal,ETV6,"1.23 fold enrichment (6-mer frequency, TF over GST control)"
